The text below walks through data of PubChem BioAssay (EPA / NIEHS).

Calls of active or inactive are those of the source. The calls were made as follows: active = hit-call score of the fitted dose curve at least 0.9, where 1 is the maximum; inactive = score below 0.9.

Sequence of Cytochrome P450 3A7 (Homo sapiens) (P24462 whole entry, looked up): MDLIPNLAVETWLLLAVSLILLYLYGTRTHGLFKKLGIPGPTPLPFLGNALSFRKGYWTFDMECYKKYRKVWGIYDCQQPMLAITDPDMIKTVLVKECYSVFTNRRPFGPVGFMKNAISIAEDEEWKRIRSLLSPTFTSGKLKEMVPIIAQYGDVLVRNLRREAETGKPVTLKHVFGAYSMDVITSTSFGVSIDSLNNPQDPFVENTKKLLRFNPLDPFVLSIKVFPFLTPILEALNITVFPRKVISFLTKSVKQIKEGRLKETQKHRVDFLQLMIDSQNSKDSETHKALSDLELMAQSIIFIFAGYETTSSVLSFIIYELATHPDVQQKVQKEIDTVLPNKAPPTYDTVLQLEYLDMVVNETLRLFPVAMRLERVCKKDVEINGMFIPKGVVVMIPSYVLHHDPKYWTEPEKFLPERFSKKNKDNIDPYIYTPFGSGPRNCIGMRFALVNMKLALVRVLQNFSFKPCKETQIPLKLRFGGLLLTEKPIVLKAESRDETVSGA

Read-out in the first test: Ezrin (EZR), EZR (gene 7430)
Kind of test: LTEA_HepaRG_EZR: Life Technologies and Expression Analysis (LTEA) Assay for Ezrin (EZR) using HepaRG (AID 2283491). As to conditions: mRNA level, 48 h; actives raise or lower the signal. Summed up: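 HepaRG, 48 h chemical exposure, 8-pt half-log series from 100 uM, 0.5% DMSO vehicle, duplicates. Read-out: EZR mRNA by TaqMan qRT-PCR (Fluidigm array), housekeeping-normalized; bidirectional curve fit vs DMSO baseline.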
Turning to `CC(C)OC(=O)C(C)(C)Oc1ccc(C(=O)c2ccc(Cl)cc2)cc1`, the AC50 is 0.536 µM (active).

`CCCC[C@H]1CN(CC2CCOCC2)C(=O)OC12CCN(C1(C)CCN(C(=O)c3c(C)ncnc3C)CC1)CC2`: the call was inactive.

In the case of `CCCCCCCCCCCCCCOS(=O)(=O)O`, the call was inactive.

Consider `OCC(CO)n1cnc(-c2ccc(F)cc2)c1-c1ccnc(Oc2ccccc2)n1`, for which the molecule was classed as inactive.

In the case of `CC(C)(O)c1ccc(CNC(=O)c2cccnc2Oc2ccc(F)cc2)cc1`, the molecule was classed as inactive.

For `Cc1cc(SC2=C(O)C[C@@](CCc3ccc(N)cc3)(C(C)C)OC2=O)c(C(C)(C)C)cc1CO`, the outcome was inactive.

With `N[C@@H](Cc1c[nH]c2ccccc12)C(=O)O`, the result was inactive.

Consider `CC(C)c1cccc(C(C)C)c1`, for which the outcome was inactive.

As to `CC(=O)S[C@H](C(=O)N[C@H]1Cc2ccccc2[C@H]2CCC[C@@H](C(=O)O)N2C1=O)C(C)C`, the molecule was classed as inactive.

`COc1ccc(C(=O)Nc2nc3ccccc3c(NCc3ccccc3)c2C#N)cc1`: the outcome was inactive.

Turning to `O=C(Oc1ccccc1)c1cccc(C(=O)Oc2ccccc2)c1`, the call was inactive.

Consider `CN(C)C(=O)NC1(c2ccccc2)CCN(CC[C@@]2(c3ccc(F)c(F)c3)CN(C(=O)c3ccccc3)CCO2)CC1`, for which the molecule was called inactive.

Consider `CC(C)c1cccc(C(C)C)c1NC(=O)NS(=O)(=O)c1cc(C(C)(C)O)co1`, for which the molecule was classed as inactive.

For the molecule `O=C1c2c(O)cccc2Cc2cccc(O)c21`, the molecule was called inactive.

`O=[Si]=O`: the outcome was inactive.

As to `CC(N)=O`, the molecule was classed as inactive.

Take `CC(C)(C)c1ccccc1`: the outcome was inactive.

For the molecule `Cc1ccc(C(C)(C)C)c(O)c1`, the outcome was inactive.

On to `c1ccc2occc2c1`, for which the call was inactive.

On to `COC(=O)CCC(=O)OC`, for which the molecule was called inactive.

As for `CC(=O)CC(c1ccccc1)c1c(O)c2ccccc2oc1=O` (stereo not given), the result was inactive.

As for `CCc1cc(C2=C(C(=O)O)N(c3ccccc3C(F)(F)F)S(=O)(=O)c3ccccc32)cc2c1OCO2`, the outcome was inactive.

Regarding `CCCCc1nc2cccnc2n1Cc1ccc(-c2ccccc2-c2nnn[nH]2)cc1`, the outcome was inactive.

Regarding `CCCCC(CC)CO` (stereo not given), the molecule was called inactive.

For `CC1=C(C)S(=O)(=O)CCS1(=O)=O`, the outcome was inactive.

For `CCCCC(CC)COP(=O)(OCC(CC)CCCC)OCC(CC)CCCC` (stereo not given), the molecule was classed as inactive.

Consider `CC(COCC(C)OC(=O)c1ccccc1)OC(=O)c1ccccc1` (stereo not given), for which the call was inactive.

With `CC1(C)C(=O)NC(=O)N1CO`, the call was inactive.

Consider `CCCCCCC(CCCCCCCCCCC(=O)OCC(COC(C)=O)OC(C)=O)OC(C)=O` (stereo not given), for which the outcome was inactive.

In the case of `O=Cc1ccccc1C=O`, the call was inactive.

Read-out in the next test: Cytochrome P450 3A7 (Homo sapiens) (UniProt P24462)
In words: LTEA_HepaRG_CYP3A7: Life Technologies and Expression Analysis (LTEA) Assay for CYP3A7 using HepaRG (AID 2283492). As to conditions: mRNA level, 48 h; actives raise or lower the signal. Summed up: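 Differentiated HepaRG cells in serum-free induction medium exposed 48 h in duplicate to 8-point half-log series from 100 uM top in 0.5% DMSO. CYP3A7 mRNA by qRT-PCR, normalized to ACTB/GAPDH/POLR2A, bidirectional fit versus DMSO.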
Consider `CC(C)OC(=O)C(C)(C)Oc1ccc(C(=O)c2ccc(Cl)cc2)cc1`, for which the molecule was called inactive.

As to `CCCC[C@H]1CN(CC2CCOCC2)C(=O)OC12CCN(C1(C)CCN(C(=O)c3c(C)ncnc3C)CC1)CC2`, the result was inactive.

As for `CCCCCCCCCCCCCCOS(=O)(=O)O`, the outcome was inactive.

As for `OCC(CO)n1cnc(-c2ccc(F)cc2)c1-c1ccnc(Oc2ccccc2)n1`, the AC50 is 7.88 µM (active).

Turning to `CC(C)(O)c1ccc(CNC(=O)c2cccnc2Oc2ccc(F)cc2)cc1`, the AC50 is 9.92 µM (active).

Turning to `Cc1cc(SC2=C(O)C[C@@](CCc3ccc(N)cc3)(C(C)C)OC2=O)c(C(C)(C)C)cc1CO`, the half-maximal activity concentration (AC50) is 0.151 µM (active).

With `N[C@@H](Cc1c[nH]c2ccccc12)C(=O)O`, the molecule was classed as inactive.

Regarding `CC(C)c1cccc(C(C)C)c1`, the call was inactive.

Consider `CC(=O)S[C@H](C(=O)N[C@H]1Cc2ccccc2[C@H]2CCC[C@@H](C(=O)O)N2C1=O)C(C)C`, for which the molecule was called inactive.

For `COc1ccc(C(=O)Nc2nc3ccccc3c(NCc3ccccc3)c2C#N)cc1`, the AC50 is 14.3 µM (active).

As for `O=C(Oc1ccccc1)c1cccc(C(=O)Oc2ccccc2)c1`, the molecule was called inactive.

On to `CN(C)C(=O)NC1(c2ccccc2)CCN(CC[C@@]2(c3ccc(F)c(F)c3)CN(C(=O)c3ccccc3)CCO2)CC1`, for which the AC50 was 2.8 µM (active).

For the molecule `CC(C)c1cccc(C(C)C)c1NC(=O)NS(=O)(=O)c1cc(C(C)(C)O)co1`, the outcome was inactive.

In the case of `O=C1c2c(O)cccc2Cc2cccc(O)c21`, the call was inactive.

Consider `O=[Si]=O`, for which the call was inactive.

For the molecule `CC(N)=O`, the molecule was called inactive.

With `CC(C)(C)c1ccccc1`, the call was inactive.

As to `Cc1ccc(C(C)(C)C)c(O)c1`, the molecule was called inactive.

For the molecule `c1ccc2occc2c1`, the call was inactive.

Regarding `COC(=O)CCC(=O)OC`, the molecule was called inactive.

For `CC(=O)CC(c1ccccc1)c1c(O)c2ccccc2oc1=O` (stereo not given), the AC50 was 34.7 µM (active).

On to `CCc1cc(C2=C(C(=O)O)N(c3ccccc3C(F)(F)F)S(=O)(=O)c3ccccc32)cc2c1OCO2`, for which the AC50 is 0.645 µM (active).

Take `CCCCc1nc2cccnc2n1Cc1ccc(-c2ccccc2-c2nnn[nH]2)cc1`: the AC50 was 13.7 µM (active).

For `CCCCC(CC)CO` (stereo not given), the molecule was called inactive.

`CC1=C(C)S(=O)(=O)CCS1(=O)=O`: the half-maximal activity concentration (AC50) is 72 µM (active).

With `CCCCC(CC)COP(=O)(OCC(CC)CCCC)OCC(CC)CCCC` (stereo not given), the AC50 was 5.61 µM (active).

Turning to `CC(COCC(C)OC(=O)c1ccccc1)OC(=O)c1ccccc1` (stereo not given), the result was inactive.

Consider `CC1(C)C(=O)NC(=O)N1CO`, for which the outcome was inactive.

Regarding `CCCCCCC(CCCCCCCCCCC(=O)OCC(COC(C)=O)OC(C)=O)OC(C)=O` (stereo not given), the outcome was inactive.

Regarding `O=Cc1ccccc1C=O`, the result was inactive.
